Data published in the supplement of paper PMC6555819.

Key:
Test in all cases: PBM binding z-score (relative to random genomic background probes); higher = stronger binding; sequences stand for … in GC…GCGATTGACAGCGTAGAATGAAGG
[1] = test system: PPARg:RXRa DBDmut IVT, anti-RXR (DBD mutation: RXRa K156A/R161A, NR concentration 270 nM, RXRa partner concentration 90 nM)
Outline: (§1)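 Ligand-free nuclear receptor dimers were applied to custom Agilent 4×180K protein-binding microarrays whose double-stranded probes carried direct-repeat seeds, single-nucleotide variants, half-site ablations and random human genomic background sequences in 34-nt variable regions. Incubation lasted 1 h. Binding z-scores were computed against the random background probes from regression-normalized fluorescence.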

[2] = test system: PPARg:RXRa IVT, anti-PPARg (NR concentration 270 nM, RXRa partner concentration 90 nM)
Outline: as §1

[3] = test system: PPARg DBDmut:RXRa IVT, anti-PPARg (DBD mutation: PPARg1 K132A/R137A, NR concentration 270 nM, RXRa partner concentration 90 nM)
Outline: as §1

[4] = test system: PPARg DBDmut IVT, anti-PPARg (DBD mutation: PPARg1 K132A/R137A, NR concentration 270 nM)
Outline: as §1

[5] = test system: PPARg homodimer (NR concentration 180 nM)
Outline: as §1

[6] = test system: PXR:RXRa (NR concentration 270 nM, RXRa partner concentration 90 nM)
Outline: as §1

[7] = test system: PXR homodimer (NR concentration 270 nM)
Outline: as §1

[8] = test system: RARa:RXR (NR concentration 270 nM, RXRa partner concentration 90 nM)
Outline: as §1

[9] = test system: RARa homodimer (NR concentration 270 nM)
Outline: as §1

[10] = test system: RARb:RXRa (NR concentration 270 nM, RXRa partner concentration 90 nM)
Outline: as §1

| Sequence | PBM binding z-score [1] | PBM binding z-score [2] | PBM binding z-score [3] | PBM binding z-score [4] | PBM binding z-score [5] | PBM binding z-score [6] | PBM binding z-score [7] | PBM binding z-score [8] | PBM binding z-score [9] | PBM binding z-score [10] |
| --- | --- | --- | --- | --- | --- | --- | --- | --- | --- | --- |
| TCTATTAGTTGAAGGGCAACAGACGAGTCCGTTT | 2.12 | 0.473 | 0.759 | 0.516 | 1.01 | 0.991 | 0.988 | 0.764 | 1.52 | 1.55 |
| TAGCCTAGGTGATGGGCCAGTATACCACGCGAAC | -0.692 | 0.25 | -0.775 | -0.847 | -0.49 | -0.714 | -0.807 | -0.895 | -1.38 | -0.281 |
| TCGAGTAGGTTATGGGCATTCAGAATGGCGTCGA | 1.95 | 1.36 | -0.529 | -0.999 | 0.0273 | -0.316 | -0.754 | -0.148 | -0.374 | 0.453 |
| GATACAGGGTCTGCTAGAGGCCAGAGTATGGAAA | -0.826 | -0.333 | -1.05 | -1.35 | -0.406 | -0.54 | -0.558 | -0.523 | -0.148 | 0.305 |
| CCTATTAGTTGACCATAAGGGCAAACGAAGCTCG | 0.266 | 0.555 | 0.151 | 0.588 | 1.58 | 0.75 | 0.863 | 1.02 | 1.31 | 1.52 |
| CGAACTAGGTCATTGATAGGACAGTGAATAGTAA | 7.92 | 8.26 | 4.2 | 1.01 | 1.71 | 1.43 | 0.351 | 1.93 | 0.346 | 3.4 |
| ATCGAAAGGTCGTGTGGTGAGTATACAGAAAGGC | 0.568 | 1.69 | 2.41 | 1.23 | 2.3 | 3.25 | 0.999 | 3.74 | 1.51 | 3.6 |
| CGTCCAATGTCAGAGAGGTCAGTGAATGCCGAGT | 0.575 | 1.22 | -0.469 | -0.584 | 3.15 | 3.48 | 2.28 | 3.16 | 1.47 | 3.42 |
| TCTCGGAGGACACGAAAGATCAGAGCTCGACATC | 1.5 | 0.155 | -0.549 | -1.75 | -1.47 | -0.243 | -0.552 | -0.0104 | -0.742 | 1.17 |
| ATATGTCGGTTAAGGGTCATTCAGGTTGGTTCGC | 2.75 | 4.81 | 2.12 | 1.06 | 3.13 | 5.03 | 2.46 | 4.78 | 2.84 | 3.31 |
| GCGACTGGGGCAAAGCAGGTTCCCATAAGGTTGG | 3.87 | 2.9 | -1.3 | -1.28 | -0.328 | -0.524 | -0.517 | -0.168 | -1.06 | 0.44 |
| TCTGACAGGTGAAGGTAACTCAGGTACGCAGTCG | 2.21 | 1.39 | 0.246 | -0.0142 | 0.45 | 0.483 | -0.371 | 0.82 | 0.0675 | 1.28 |
| CATCAAAGTTCAACTAAGGTAACGTAAAGCACGC | 0.365 | 1.94 | 1.26 | 1.35 | 3.92 | 5.93 | 5.95 | 4.5 | 3.5 | 5.37 |
| ACTAGCAGGCCAAGGTTGGGTCACTCAAACAAAG | 0.282 | 0.868 | -0.95 | -1.46 | 0.597 | 0.524 | -0.493 | 1.24 | -0.93 | 1.69 |
| GCTTTTAGTTGAAAGGGCAACCGAATGATTCTCG | 0.524 | 0.732 | 0.316 | 0.582 | 0.658 | 0.695 | -0.255 | 0.953 | -0.0621 | 2.16 |
| CCGACTGGCGCAAAGGTTACCATACTCAGTACGA | 0.771 | 2.5 | -1.09 | -0.747 | 0.747 | 1.7 | -0.233 | 2.04 | -0.0622 | 1.75 |
| CCAGACAGGTGAGAGGGTAACTCAGCCTCGATTA | 0.762 | 1.58 | -0.651 | -0.852 | 0.818 | -0.0811 | -0.117 | 0.443 | 0.0595 | 0.951 |
| CGAACGAGGGCAGGAGTTGATAGCAAATGCCGAT | 1.98 | 1.44 | -0.723 | -0.762 | -0.323 | -0.216 | -0.229 | -0.159 | -0.0684 | 1.8 |
| TCTTGTAGATCAACAGGAGGTTAAGCAAGATCGA | 1.61 | 0.884 | 0.4 | 0.795 | -0.0893 | 0.934 | 0.136 | 1.22 | -0.27 | 0.659 |

| Sequence | PBM binding z-score [1] | PBM binding z-score [2] | PBM binding z-score [3] | PBM binding z-score [4] | PBM binding z-score [5] | PBM binding z-score [6] | PBM binding z-score [7] | PBM binding z-score [8] | PBM binding z-score [9] | PBM binding z-score [10] |
| --- | --- | --- | --- | --- | --- | --- | --- | --- | --- | --- |
| TTACCAAGGTGAAACGTCGTTGATGCACGCCTTG | 3.12 | 2.95 | 0.206 | 0.358 | 0.178 | -0.0159 | -0.972 | 0.592 | -0.282 | 1.62 |
| TCTGCTAGGTCAACGATGCTCAGCTAATCTGCTA | 4 | 3.88 | 0.146 | -0.121 | -0.00894 | 0.886 | -1.03 | 1.69 | -0.557 | 3.82 |
| CCTACTGGGCCATCTGGTCATTGATATCAACGTT | 3.95 | 4.15 | 0.821 | 0.613 | 0.5 | -0.397 | -0.43 | -0.692 | 0.0969 | 0.606 |
| CCTTACGGGTCACGAGGTTATAACACGACGAGCG | 3.55 | 5.17 | 1.01 | 0.726 | 2.11 | 4.38 | 0.145 | 5.6 | 0.574 | 4.58 |
| CGAACTAGGTCAAGGTCAAAGTCGGTTTGTGCCA | 8.45 | 8.59 | 3.32 | 1.2 | 4.39 | 5.28 | 2.59 | 5.41 | 1.57 | 4.93 |
| CCTAGCAGGCCAGGCTCACTCAAGCATTTCGCTT | 0.917 | -0.38 | -2.2 | -2.12 | -1.28 | -0.919 | -0.688 | -1.09 | -0.856 | -0.239 |
| TCCTATAGGTAAACAGGTGAAAGTCCGTAAGTTA | 3.29 | 3.06 | 0.2 | 0.663 | 0.672 | 0.638 | 0.0288 | 0.69 | 0.325 | 0.692 |
| TCTCGGAGGACACGAAGGTCTGAGCTTTCCAGAG | 1.12 | -0.0413 | -0.829 | -1.69 | -0.904 | -0.33 | -0.787 | 0.107 | -1.21 | 1.46 |
| CAACCAAGGTGAACAAGGTCGTTGATTACTATTC | 2.56 | 3.05 | 0.422 | 0.588 | 0.973 | 2.8 | 1.68 | 2.42 | 0.281 | 2.29 |
| CCTACTGGGCCAGGGTCATTGATCAGTCAAAGCA | 1.49 | 3.62 | -1.03 | -0.896 | 0.994 | 3.06 | 0.381 | 3.61 | -0.641 | 2.51 |
| ACAGACACGTGAGTGAAGGTAACTCAGCTGGACG | -0.453 | -0.172 | -0.0263 | 0.112 | -0.539 | -0.408 | -0.777 | -0.0459 | -0.522 | -0.255 |
| GGAAGGAGGGCAAGTTGATAGCAGAGTTTGATGG | 3.75 | 3.16 | 0.411 | 0.837 | 2.03 | 1.44 | 2.2 | 0.685 | 1.5 | 2.54 |
| CGAACTAGCTCATCCAGGACAGTGAATACATTGA | 0.221 | -0.126 | -0.227 | 0.607 | 0.205 | -0.344 | 0.167 | -0.0855 | -0.0939 | -0.208 |
| CCTCGAAGGACAGAAGGTCAGAGCTGTCCGCTTT | -0.0695 | -0.0413 | -0.921 | -1.97 | 1.14 | 1.08 | -0.321 | 1.83 | 0.748 | 3.06 |
| GCTCGGAGGACACGGTCAGAGCTTTGTCCGTAGA | -0.213 | -0.07 | -1.69 | -1.2 | -0.679 | -0.581 | -1.34 | -0.541 | -1.26 | 2.09 |
| AATTACGGGTCAACGAGGTTATAGCACGCGTATA | 3.6 | 5.01 | 2.85 | 2.31 | 3.16 | 5.27 | 3.27 | 5.49 | 1.87 | 4.27 |
| CAAACTAGGACAAGGTCAAAGTCGGTTTGTGCCA | 5.64 | 5.61 | 1.68 | 1.21 | 2.27 | 4.44 | 1.41 | 4.44 | 0.511 | 3.83 |
| CCTGCTAGGTTAATGGTCAGCTAAAGCAGCTCGC | 2.01 | 1.36 | -0.242 | -0.61 | 0.222 | -0.336 | -0.337 | 0.0339 | -0.547 | 1.26 |
| TGTCAAAGTTCAAAGGTAACGTAGGTATCCACAC | 0.105 | 4.5 | 1.01 | 1.42 | 2.88 | 5.78 | 3.36 | 6.75 | 1.57 | 5.06 |
